PMC5540273 (PLoS ONE, 2017)

What follows are compounds tested on VRK2. Conditions: concentration: 1 μM, replicates: in singlicate; n = 1.
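Further: KINOMEscan kinase panel screen.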

| SMILES | %Inh |
| --- | --- |
| Cn1cnc2c(N)ncnc21 [SKF-97623] | 96.8% |
| Cl.Cl.Cl.N#Cc1ccc(CCNc2nccc(-c3cccc(CN4CCNCC4)c3)n2)cc1 [GSK2137462] | 0% |
| O=C1NC(=O)C(c2ccc(Cl)cc2)=C1Nc1ccc(O)cc1 [SB-340867] | 0% |
| CC[C@@H]1CO[C@H](C(=O)Nc2ccccc2)CN1c1cc(-c2ccc3c(N)n[nH]c3c2)nc(NC)n1 [GSK2376236] | 0% |
| Cc1c(Cn2c3ccccc3n3c(=O)cc(N4CCOCC4)nc23)cccc1C(F)(F)F [GSK2306394] | 0% |
| CSc1ccc(-c2nc3n(c2-c2ccncc2)CCC3)cc1 [SKF-105561] | 3% |
| Cc1ccc(-c2nc(Nc3ccncc3)c3ccccc3n2)s1 [GSK189015] | 0% |
| Cc1ccc(NC(=O)Nc2ccc(Cl)cc2)cc1-c1ccc(C(=O)Nc2ccncc2)cc1 [GSK1398472] | 0% |
| CC(C)c1ccc(O)cc1Nc1ccnc2ccc(C(F)(F)F)cc12 [GW482059] | 0% |
| CC(C)c1cc(-c2ccc3c(N)n[nH]c3c2)nc(N)n1 [GSK2250882] | 4% |
| Fc1ccc(-c2nc3n(c2-c2ccncc2)CCS3)cc1 [GI98581] | 0% |
| Cc1cccc2c(-c3ccncn3)c(-c3ccc(F)cc3)nn12 [GW515532] | 0% |
| COc1cccc(NC(=O)Nc2ccc(C)c(-c3ccc(C(=O)Nc4ccncc4)cc3)c2)c1 [GSK1398474] | 0% |
| CNC(=O)c1ccc(C)c(-n2c(C)cc(OCc3ccc(F)cc3F)c(Br)c2=O)c1 | 0% |
| Cc1ccc(NC(=O)c2ccc(Cl)cc2)cc1-c1ccc(C(=O)Nc2ccncc2)cc1 [GSK1398467] | 27% |
| O=C(Nc1n[nH]c2nc(-c3cccs3)c(Br)cc12)C1CCCC1 [SB-743341] | 0% |
| COc1ccc2cc(-c3nc(-c4ccccc4C(C)C)[nH]c3-c3ccncc3)ccc2c1 [SB-660566] | 0% |
| COc1cc2ncnc(Nc3cccc(Br)c3)c2cc1OC.Cl [GI230329] | 24% |
| O=c1cc(N2CCOCC2)nc2n(Cc3cccc(Cl)c3Cl)c3ccccc3n12 [GSK2299009] | 0% |

| SMILES | %Inh |
| --- | --- |
| CC(=O)c1c(C)c2cnc(Nc3ccn(C)n3)nc2n(C2CCCC2)c1=O | 28% |
| CN1c2ccc(-c3ccc(C(N)=O)cc3)cc2-c2[nH]ncc2S1(=O)=O | 3% |
| COc1ccc(Nc2nccc(NCCNC(=O)Nc3cc(C)ccc3C)n2)cc1 [GSK1379899] | 0% |
| Nc1cccc(-c2ccc3c(N)n[nH]c3c2)n1 [GSK2192730] | 0% |
| CNc1nc(-c2ccc3c(N)n[nH]c3c2)cc(N2C[C@@H](C(=O)Nc3ccccc3)CC[C@H]2C)n1 [GSK2298859] | 0% |
| Cc1ccc(NC(=O)Nc2ccccc2F)cc1-c1ccc(C(=O)Nc2ccncc2)cc1 [GSK1398477] | 0% |
| c1ccc(-c2ccnc3[nH]ccc23)cc1 [SB-693578] | 27% |
| O=C(Nc1n[nH]c2nc(-c3cccs3)c(Br)cc12)C1CC1 [SB-735297] | 0% |
| Cn1cncc1C(=O)NC1CCN(c2ccnc(Nc3ccc(F)cc3)n2)C1 (stereo not shown) [GSK1379717] | 0% |
| COc1ccc(Nc2nccc(N3CCC(NC(=O)C(C)c4ccc(Cl)cc4)CC3)n2)cc1 (stereo not shown) [GSK1379812] | 0% |
| CCc1ccc(-c2ccc3c(c2)-c2n[nH]cc2S(=O)(=O)N3C)cc1 | 0% |
| CS(=O)(=O)CCNCc1nc(-c2ccc3ncnc(Nc4ccc(OCc5ccccc5)c(Cl)c4)c3c2)cs1.Cl [GW582764] | 50% |
| Cc1ccc(NC(=O)Nc2ccc(Cl)c(C(F)(F)F)c2)cc1-c1ccc(C(=O)Nc2ccncc2)cc1 [GSK1398470] | 8% |
| Fc1ccc(-c2nn3cccc(F)c3c2-c2ccncc2)cc1 [GW475620] | 22% |
| CNc1nc(-c2ccc3c(N)n[nH]c3c2)cc(N2C[C@@H](C(=O)NC3CCCCC3)OC[C@H]2C)n1 [GSK2375584] | 43% |
| Cn1cncc1-c1cc2c(Nc3ccc(OCc4ccccc4)cc3)ncnc2cn1 [GW281179] | 0% |
| Fc1ccc(-c2nc[nH]c2-c2ccncc2)cc1 [SB-217360] | 19% |
| COc1cccc(C2=C(Nc3cc(Cl)c(O)c(Cl)c3)C(=O)NC2=O)c1 [SB-390767] | 20% |
